# Measured values taken from PubChem BioAssay.
# The source made the active and inactive calls.
# Assays:
# [1] = anti-His antibody binders, primary screen, artefact control for SMM control protein annotation, biochemical, small-molecule microarray, 635 nm fluorescence (AID 1128); settings: anti-His Alexa647 antibody binding, higher = more signal;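 note: score merges feature fluorescence with signal-to-noise for each printed compound spot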
# [2] = test system: Human papillomavirus type 1a E7 protein (residues 1-88); experiment: HPV1a E7 small-molecule binders, primary screen, biochemical, small-molecule microarray, residues 1-88, 635 nm (AID 1129); settings: small-molecule microarray binding, fluorescence 635 nm; higher = more signal
# [3] = molecular target: Focal adhesion kinase 1 (Homo sapiens) (UniProt Q05397); experiment: small-molecule microarray binders of FAK, primary screen, biochemical, 635/667 nm fluorescence, BSA, DTT (AID 1130); settings: PTK2 binding, 635 nm fluorescence, higher = more signal;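 note: composite of spot emission at 667 nm and signal to noise over triplicate slides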
# [4] = test system: Fibrinogen (Alexa647-labelled); experiment: fibrinogen binders on compound microarrays, profiling panel, artefact control for SMM control-protein annotation, biochemical, small-molecule microarray, 635/667 nm fluorescence (AID 1131); settings: fibrinogen-A647 binding fluorescence, higher = more signal;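 note: z-score merges 667 nm fluorescence with per-spot signal-to-noise over triplicate slides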
# [5] = molecular target: Follistatin (Homo sapiens) (UniProt P19883); experiment: follistatin binders on small-molecule microarrays, primary screen, biochemical, small-molecule microarray, 635/667 nm fluorescence (AID 1132); settings: FST binding, 635 nm fluorescence, higher = more signal
# [6] = molecular target: Fibroblast growth factor 2 (Homo sapiens) (UniProt P09038); experiment: FGF2 binders on small-molecule microarrays, primary screen, biochemical, small-molecule microarray, 635/667 nm fluorescence (AID 1133); settings: small-molecule microarray binding, FGF2, fluorescence 635/667; higher = more signal
# [7] = mitochondrial membrane potential change in A549 cells, profiling panel, cell-based, JC-1 fluorescence, basal, 24 h, 100 nL (AID 1138); settings: higher = more signal;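 note: A549 lung adenocarcinoma cells under basal conditions with no added stimulus; test concentration not given here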
# Lefty1 = Lefty1 binders on small-molecule microarrays, primary screen, biochemical, small-molecule microarray, 635/667 nm fluorescence (AID 1139); settings: small-molecule microarray binding, fluorescence 635/667; higher = more signal
# [8] = test system: wheat germ agglutinin (Triticum aestivum), Alexa647-labelled; experiment: wheat germ agglutinin binders on compound microarrays, profiling panel, artefact control for SMM control-protein annotation, biochemical, small-molecule microarray, 635/667 nm fluorescence (AID 1140); settings: WGA-A647 binding, 635 nm fluorescence, higher = more signal;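 note: score merges 667 nm feature emission with signal to noise over triplicate slides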
# [9] = molecular target: Luciferin 4-monooxygenase (Photinus pyralis) (UniProt P08659); experiment: firefly luciferase enzyme inhibitors, primary screen, biochemical, luminescence, purified enzyme, 2006 set (AID 1141); settings: SteadyGlo luminescence, 30 min, higher = more signal, called active from +8 up or from −8 down;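 note: cell-free assay with purified firefly luciferase at 100 ng per well in PBS; test concentration not given here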
# Luciferin 4-monooxygenase (Photinus pyralis), sequence (P08659 whole entry, looked up): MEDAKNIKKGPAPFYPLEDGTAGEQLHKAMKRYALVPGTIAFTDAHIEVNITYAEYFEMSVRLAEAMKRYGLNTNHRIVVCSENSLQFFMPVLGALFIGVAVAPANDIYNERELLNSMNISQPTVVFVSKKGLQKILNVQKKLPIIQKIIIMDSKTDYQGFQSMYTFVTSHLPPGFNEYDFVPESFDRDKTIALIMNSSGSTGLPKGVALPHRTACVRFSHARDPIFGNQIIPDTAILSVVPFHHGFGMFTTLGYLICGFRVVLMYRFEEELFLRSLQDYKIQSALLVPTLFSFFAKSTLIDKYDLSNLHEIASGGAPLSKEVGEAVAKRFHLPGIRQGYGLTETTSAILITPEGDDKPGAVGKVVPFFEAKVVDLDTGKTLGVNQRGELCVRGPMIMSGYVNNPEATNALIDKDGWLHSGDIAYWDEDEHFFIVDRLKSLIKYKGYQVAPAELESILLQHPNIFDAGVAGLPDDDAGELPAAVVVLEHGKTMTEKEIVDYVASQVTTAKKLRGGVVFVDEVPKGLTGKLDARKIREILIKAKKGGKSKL
# Focal adhesion kinase 1 (Homo sapiens), sequence (Q05397 whole entry, looked up): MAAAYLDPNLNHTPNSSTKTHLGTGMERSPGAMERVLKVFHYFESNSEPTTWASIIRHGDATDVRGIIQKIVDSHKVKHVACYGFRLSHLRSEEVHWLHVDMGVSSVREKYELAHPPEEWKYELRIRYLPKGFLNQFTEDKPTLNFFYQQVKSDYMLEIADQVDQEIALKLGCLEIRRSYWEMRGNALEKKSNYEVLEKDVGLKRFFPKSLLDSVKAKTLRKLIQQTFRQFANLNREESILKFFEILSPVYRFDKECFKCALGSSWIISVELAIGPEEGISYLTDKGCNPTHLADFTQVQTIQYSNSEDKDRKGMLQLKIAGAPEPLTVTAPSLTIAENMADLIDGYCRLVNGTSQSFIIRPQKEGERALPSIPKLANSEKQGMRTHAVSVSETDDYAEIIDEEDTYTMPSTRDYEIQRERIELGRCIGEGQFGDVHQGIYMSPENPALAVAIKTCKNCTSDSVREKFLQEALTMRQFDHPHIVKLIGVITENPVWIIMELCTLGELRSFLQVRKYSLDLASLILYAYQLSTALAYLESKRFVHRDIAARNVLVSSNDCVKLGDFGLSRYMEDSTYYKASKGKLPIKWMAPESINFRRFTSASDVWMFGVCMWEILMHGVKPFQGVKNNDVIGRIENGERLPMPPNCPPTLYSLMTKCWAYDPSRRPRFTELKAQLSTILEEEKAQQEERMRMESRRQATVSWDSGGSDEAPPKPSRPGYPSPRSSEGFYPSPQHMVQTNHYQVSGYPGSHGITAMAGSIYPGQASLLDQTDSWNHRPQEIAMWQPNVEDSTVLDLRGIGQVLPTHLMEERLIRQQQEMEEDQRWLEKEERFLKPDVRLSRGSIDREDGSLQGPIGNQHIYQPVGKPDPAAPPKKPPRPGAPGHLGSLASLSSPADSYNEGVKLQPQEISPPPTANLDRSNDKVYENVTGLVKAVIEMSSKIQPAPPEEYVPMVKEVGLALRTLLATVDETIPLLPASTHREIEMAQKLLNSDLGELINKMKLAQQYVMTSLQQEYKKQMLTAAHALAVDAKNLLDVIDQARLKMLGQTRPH
# Fibroblast growth factor 2 (Homo sapiens), sequence (P09038 whole entry, looked up): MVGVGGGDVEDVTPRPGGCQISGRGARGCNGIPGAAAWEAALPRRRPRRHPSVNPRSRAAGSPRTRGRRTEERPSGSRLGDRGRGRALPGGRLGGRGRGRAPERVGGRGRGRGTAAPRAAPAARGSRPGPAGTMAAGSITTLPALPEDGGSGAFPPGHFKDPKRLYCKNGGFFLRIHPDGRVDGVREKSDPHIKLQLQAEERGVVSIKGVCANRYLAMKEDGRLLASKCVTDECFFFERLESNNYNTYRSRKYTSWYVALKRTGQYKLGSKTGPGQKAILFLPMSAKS
# Follistatin (Homo sapiens), sequence (P19883 whole entry, looked up): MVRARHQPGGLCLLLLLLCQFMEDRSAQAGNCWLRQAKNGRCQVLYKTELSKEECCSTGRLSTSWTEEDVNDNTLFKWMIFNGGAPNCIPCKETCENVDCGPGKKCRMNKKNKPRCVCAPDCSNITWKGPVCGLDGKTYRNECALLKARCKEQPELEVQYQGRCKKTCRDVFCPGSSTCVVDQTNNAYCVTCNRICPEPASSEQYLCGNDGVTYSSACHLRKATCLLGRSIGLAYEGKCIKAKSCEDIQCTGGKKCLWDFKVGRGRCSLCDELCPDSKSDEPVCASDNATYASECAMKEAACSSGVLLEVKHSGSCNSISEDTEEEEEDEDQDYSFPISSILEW
SMILES,composite z-score [1],composite z-score [2],composite z-score [3],composite z-score [4],composite z-score [5],composite z-score [6],z-score [7],composite z-score (Lefty1),composite z-score [8],z-score [9]
COc1ccc(CCNC(=O)[C@@H]2c3ccccc3C(=O)N(c3ccc(C)cn3)[C@H]2c2ccc(CO)cc2)cc1,0.315,0.469,-0.34,-2.21,-0.25,-0.609,-0.61,-1.17,-0.293,0.85 (inactive)
CC(=O)OC[C@H]1O[C@@H](ON=C(C)CCN2CCc3nc(-c4ccccc4)c(-c4ccccc4)cc3C2)[C@H](OC(C)=O)[C@@H](OC(C)=O)[C@@H]1OC(C)=O,-0.116,1.11,0.276,0.867,0.992,1.19,1.13,0.699,0.491,0.93 (inactive)
CS(=O)(=O)CCOC(=O)C1=CC(CCCO)=CC(c2cccs2)N(Cc2cccc(OC(F)(F)F)c2)C=C1C(=O)OCCS(C)(=O)=O (stereo not given),0.97,1.03,0.905,0.579,0.243,0.202,1.64,0.578,1.02,-2.01 (inactive)
COC(=O)CC=C[C@@H](C)[C@@H](C=NO[C@H](C)c1cn([C@@H]2COC[C@H]2O)nn1)OC,1.19,0.695,-0.0208,-0.0974,0.341,0.796,0.014,0.645,-0.116,-0.287 (inactive)
C#CCCCON=C1C[C@@H](O)[C@@H](O)[C@@H]2[C@@H]3C(=O)N(CCC(=O)OCC)C(=O)[C@@H]3CC[C@@H]12,-0.264,-0.0592,0.934,0.211,-1.11,-0.823,-0.139,-0.655,0.662,0.224 (inactive)
CN1C(=O)C2C=CC(C(O)c3ccc(Br)cc3)N(N(c3ccccc3)c3ccccc3)C2C1=O (stereo not given),0.373,0.77,0.704,0.312,0.502,-0.538,1.34,-0.409,0.585,-0.495 (inactive)
C=C(CCCC)C(=O)CC[C@@H](OC(C)=O)c1cccc(OCCO)c1,0.936,-0.864,-0.0296,-0.75,1.3,0.829,-0.497,0.932,-1.1,-0.879 (inactive)
COc1ccc(COC(=O)NN=C2C[C@@H](O)[C@@H](O)[C@@H]3[C@@H]4C(=O)N(c5ccc(F)cc5F)C(=O)[C@@H]4CC[C@@H]23)cc1,0.257,-0.769,0.0141,0.794,-0.409,-0.0007,-0.604,-0.291,0.744,0.506 (inactive)
O=C1[C@H]2[C@H]3[C@H](O)[C@H](O)CC(=NOCc4ccccc4)[C@H]3CC[C@H]2C(=O)N1C[C@@H]1CCCO1,0.216,0.586,-0.0074,0.953,0.393,1.12,-0.877,0.249,0.352,0.949 (inactive)
O=C1[C@H]2[C@H]3[C@H](O)[C@H](O)CC(=NOC[C@@H](O)COCc4ccco4)[C@H]3CC[C@H]2C(=O)N1C1CCCCC1,-0.0844,-0.476,-0.329,-1.02,1.21,1.07,-0.948,1.3,-1.22,0.822 (inactive)
C[C@@H]1C=CCC(=O)OC[C@H](C)C(=O)N2CCC[C@H]2C(=O)OC1,2.67,0.589,-0.344,-0.592,1.31,1.74,-0.741,1.59,-0.273,1.1 (inactive)
CC1(C)OCC(C(O)C2=CCCCC2=O)CO1 (stereo not given),0.485,0.279,0.0102,0.945,0.97,0.938,-0.867,1.33,0.731,0.114 (inactive)
CCCCCN1CC=CC23O[C@@H]4C=CCOC(=O)[C@@H]4[C@H]2C(=O)N(CCCCCCO)[C@@H]3C1=O (stereo not given in full),0.309,-0.381,-0.236,-1.04,-2.23,-1.49,0.421,-1.05,-0.416,0.294 (inactive)
COc1ccccc1CN1C(=O)c2ccccc2[C@@H](C(=O)NCC(F)(F)F)[C@@H]1c1ccc(CO)cc1,0.218,0.993,0.391,0.532,1.06,1.05,1.13,1.13,0.185,0.806 (inactive)
CCOC(=O)NN=C1C[C@@H](O)[C@@H](O)[C@@H]2[C@@H]3C(=O)N(C4CCCCC4)C(=O)[C@@H]3CC[C@H]12,0.0946,0.832,0.25,0.657,0.061,0.0615,-1.13,0.78,0.395,0.63 (inactive)
CC(C)NC(=O)[C@@]1(C)c2ccccc2C(=O)N(Cc2cc(F)cc(C(F)(F)F)c2)[C@H]1c1ccc(CO)cc1,0.886,0.982,0.0792,0.335,0.677,1.67,-0.483,0.0338,0.512,0.433 (inactive)
CN(C)c1ccc(C(O)C2C=CC3C(=O)N(c4ccccc4)C(=O)C3N2Nc2ccccc2F)cc1 (stereo not given),1.68,1.24,0.0651,0.793,0.404,-0.872,-1.06,0.0136,0.792,-0.484 (inactive)

SMILES,composite z-score [1],composite z-score [2],composite z-score [3],composite z-score [4],composite z-score [5],composite z-score [6],z-score [7],composite z-score (Lefty1),composite z-score [8],z-score [9]
CCOC(=O)CCN1C(=O)[C@H]2[C@H]3[C@H](O)[C@H](O)CC(=NOC[C@@H](O)COCc4ccco4)[C@@H]3CC[C@H]2C1=O,1.08,-0.0069,0.144,0.825,-0.977,0.225,0.928,-0.219,0.0513,0.542 (inactive)
CC(C)(C)N1C(=O)[C@H]2[C@H]3[C@H](O)[C@H](O)CC(=NOCc4ccccc4)[C@@H]3CC[C@H]2C1=O,0.94,0.808,-0.0913,0.921,0.785,0.742,0.0533,0.744,0.441,-1 (inactive)
CO[C@@H]1COC(=O)[C@@H]2CCCN2C(=O)[C@@H](C)COC(=O)[C@H](COCc2ccccc2)NC(=O)CC=C[C@H]1C,0.284,0.692,0.0252,0.385,0.421,0.27,-0.714,0.698,-0.07,0.951 (inactive)
CCCCCN1CC=CC23O[C@@H]4C=CCOC(=O)[C@@H]4[C@H]2C(=O)N(C(CO)C(C)C)[C@@H]3C1=O (stereo not given in full),0.373,-1.02,-0.565,-0.217,0.142,-0.533,-0.348,0.0028,-0.521,0.281 (inactive)
COCCNC(=O)OCC1CCCC2(CC(OC(=O)NCCc3ccc(F)cc3)CC(CCC(=O)N[C@@H](C)C(=O)OC)O2)O1 (stereo not given in full),1,1.12,0.104,0.895,1.26,1.18,1.28,0.969,0.618,0.349 (inactive)
CCOC(=O)[C@H](CC(C)C)NC(=O)CCC1CC(OC(=O)NCc2cccc3ccccc23)CC2(CCCC(COC(=O)NCCc3ccccc3OC)O2)O1 (stereo not given in full),1.02,1.12,0.0969,0.949,0.583,0.485,0.041,1.5,0.225,0.755 (inactive)
CO[C@@H]1COC(=O)CC=C[C@@H](C)[C@@H]2C=C[C@H](O)[C@@H](COC(=O)CCC[C@H]1C)O2,1.59,-0.442,-0.382,-0.478,1.06,1.3,-0.992,1.08,-0.0297,0.732 (inactive)
CCOC(=O)C[C@H]1[C@H](OC(=O)c2cc3ccccc3oc2=O)[C@@H](NC(=O)c2ccc3ccccc3n2)c2cc(OCCCO)ccc2N1C(=O)c1ccccc1,1.06,0.803,0.513,0.584,1.14,1.23,-0.837,0.606,0.354,0.497 (inactive)
CC(=O)OC[C@H]1O[C@H](CCON=C(C)CCN2CCc3nc(-c4ccccc4)c(-c4ccccc4)cc3C2)C=C[C@@H]1OC(C)=O,-0.437,0.0723,0.186,0.476,0.129,-0.138,1.15,0.172,0.563,0.938 (inactive)
COc1ccc(-c2ccc3c(n2)CCCN3CC(O)CN2CCCc3nc(C)c(C)cc32)cc1 (stereo not given),2.62,0.478,0.351,0.733,1,0.62,1.7,1.05,1.03,-1.2 (inactive)
CC[C@@H](c1ccccc1)n1c(=O)n2n(c1=O)[C@H]1[C@H](O)[C@@H]3O[C@@H]3C(=NOCC=C(C)CCC=C(C)C)[C@H]1CC2,0.592,1.1,0.301,0.417,0.708,0.55,0.0549,1.25,0.359,-0.726 (inactive)
CC(C)CON=C1C[C@@H](O)[C@@H](O)[C@@H]2[C@@H]3C(=O)N(C[C@@H]4CCCO4)C(=O)[C@@H]3CC[C@H]12,0.361,0.625,0.0201,0.286,0.268,0.911,-0.786,0.541,0.0098,1.01 (inactive)
CCCCc1nc2c(c3c1C[C@H](C)OC3)CN(CCC(C)C)CC2,0.965,1.13,0.0171,0.928,0.818,0.732,1.8,1.17,0.399,-0.438 (inactive)
CC(C)NC(=O)[C@@H]1c2ccccc2C(=O)N(CC23CC4CC(CC(C4)C2)C3)[C@H]1c1ccc(CO)cc1,0.526,1.23,0.417,0.973,1.35,0.615,0.689,0.822,0.298,0.892 (inactive)
CC(=O)OC[C@H]1O[C@H](C#CCCCc2ccccc2)C=C[C@@H]1OC(C)=O,0.451,0.242,0.126,0.735,0.47,0.83,-0.264,0.696,0.353,-1.65 (inactive)
C=C(/C(=C/C[C@H](OC(C)=O)c1ccc(OCCO)cc1)c1cnc2ccccc2c1)C(C)C,0.888,1.19,-0.0763,0.921,1.45,1.31,0.414,1.48,0.585,-0.477 (inactive)
COc1ccc(O[C@H]2C=C[C@@H](c3ccccc3)O[C@@H]2COC(=O)N2CCCCC2)cc1,-0.475,-1.23,-0.073,-0.528,0.12,0.571,-0.433,0.225,-0.249,0.711 (inactive)
